Measured values taken from PubChem BioAssay (Tox21).
Unmarked numbers belong to inactive results. A call without a number means that no potency is given here. The source made the active and inactive calls. Calls come from the whole dose curve; as a rule, active = well fitted cell-killing curve with a large enough effect in the repeat runs; inconclusive = weak or mixed curves, or effect the other way; inactive = flat fitted curve, though single readings scatter.

Test: qHTS assay to identify small molecule HDAC inhibitors - cell viability counter screen (AID 1259365); note: nearly all actives have a fitted effect of over 50% in size
Conditions: HCT-116 viability, CellTiter-Glo ATP luminescence, 2 h; series mostly up to 92.4 µM
Summary of the method: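 Following a 2hr exposure of overnight-plated wild-type HCT-116 cells to DMSO-delivered compounds, CellTiter-Glo was added and luminescence recorded after 30min at room temperature.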
Potency is the fitted concentration of half-maximal effect.

Question: With `Nc1nc2c(ncn2COCCO)c(=O)[nH]1` as the compound, how does the Potency read?
Answer: inactive

Question: With `CC(C)NC[C@@H](O)COc1ccc(CC(N)=O)cc1` as the compound, how does the Potency read?
Answer: inactive

Question: With `COC(C)=O` as the compound, how does the Potency read?
Answer: inactive

Question: For `CCc1cccc(CC)c1NC(=O)CN(CC(=O)O)CC(=O)O`, which Potency is on record?
Answer: inactive

Question: With `CC(=O)Oc1cc2c(s1)CCN(C(C(=O)C1CC1)c1ccccc1F)C2` (stereo unspecified) as the compound, how does the Potency read?
Answer: inactive

Question: With `CCCCCCCCCCCCCCCC[N+](C)(C)CC` as the compound, how does the Potency read?
Answer: inactive

Question: For `Cc1c(N)cccc1C(F)(F)F`, which Potency is on record?
Answer: inactive

Question: Which Potency does the source give for `Cc1c(C)c2c(c(C)c1OC(=O)c1cccnc1)CC[C@@](C)(CCC[C@H](C)CCC[C@H](C)CCCC(C)C)O2` here?
Answer: inactive

Question: Which Potency does the source give for `O=C(O)c1cc(=O)c2ccccc2o1` here?
Answer: inactive

Question: With `CCN(CC)C(=O)c1cc(S(=O)(=O)Cc2ccccc2)c(N2CCC(c3ccccc3)CC2)cc1N(CC)CCN(C)C` as the compound, how does the Potency read?
Answer: inactive

Question: For `CN1CCN2c3ccccc3Cc3ccccc3C2C1` (stereo unspecified), which Potency is on record?
Answer: inactive

Question: With `Cc1c(F)c(N2CCNC(C)C2)cc2c1c(=O)c(C(=O)O)cn2C1CC1` (stereo unspecified) as the compound, how does the Potency read?
Answer: inactive

Question: Which Potency does the source give for `O=C(O)c1cc(-c2ccc(F)cc2F)ccc1O` here?
Answer: inactive

Question: Which Potency does the source give for `CC[N+](CC)(CC)CCOc1ccc(/C=C/c2ccccc2)cc1` here?
Answer: inactive

Question: For `O=c1[nH]c(=O)n([C@H]2C[C@H](O)[C@@H](CO)O2)cc1F`, which Potency is on record?
Answer: inactive

Question: Which Potency does the source give for `Cc1cccc(C(=O)O)c1O` here?
Answer: inactive

Question: Which Potency does the source give for `CCCCCCCCCCC[C@@H](C[C@@H]1OC(=O)[C@H]1CCCCCC)OC(=O)[C@H](CC(C)C)NC=O` here?
Answer: inactive

Question: Which Potency does the source give for `CCCCCCCC/C=C\CCCCCCCCN` here?
Answer: inactive

Question: For `Cc1cc(C(C)(C)C)cc(C)c1CC1=NCCN1`, which Potency is on record?
Answer: inactive

Question: With `C#CC1(O)CC[C@H]2[C@@H]3CCC4=CCCC[C@@H]4[C@H]3CC[C@@]21C` (stereo partly specified) as the compound, how does the Potency read?
Answer: 29.8 µM (active)

Question: Which Potency does the source give for `C=C(CC)C(=O)c1ccc(OCC(=O)O)c(Cl)c1Cl` here?
Answer: inactive

Question: Which activity change, negative = cytotoxicity does the source give for `CC(C)Cn1cnc2c(N)nc3ccccc3c21` here?
Answer: 0.199% [at 19 µM]

Question: Which activity change, negative = cytotoxicity does the source give for `C[C@H]1NCc2cc(-c3ccc4c(=O)c(C(=O)O)cn(C5CC5)c4c3OC(F)F)ccc21` here?
Answer: 0.0413% [at 19 µM]

Question: For `CC(C)=CCNc1ncnc2c1ncn2[C@@H]1O[C@H](CO)[C@@H](O)[C@H]1O`, which Potency is on record?
Answer: inactive

Question: For `CCOC(=O)NNc1ccc(N(CC)CC(C)O)nn1` (stereo unspecified), which Potency is on record?
Answer: inactive

Question: Which Potency does the source give for `O=C(O)[C@H](O)[C@@H](O)[C@H](O[C@@H]1O[C@H](CO)[C@H](O)[C@H](O)[C@H]1O)[C@H](O)CO` here?
Answer: inactive

Question: Which Potency does the source give for `CCCCCCCCCCCCOCCOCCOCCOCCOCCOCCOCCOCCOCCO` here?
Answer: inactive

Question: Which Potency does the source give for `CC(CCc1ccccc1)NCC(O)c1ccc(O)c(C(N)=O)c1` (stereo unspecified) here?
Answer: inactive

Question: For `CCCCC/C=C\C/C=C\CCCCCCCC(=O)O`, which Potency is on record?
Answer: inactive

Question: For `CCCCCCCCCCCCCC[N+](C)(C)C`, which Potency is on record?
Answer: inactive

Question: For `C#C[C@]1(OC(C)=O)CC[C@H]2[C@@H]3CCC4=C/C(=N/O)CC[C@@H]4[C@H]3CC[C@@]21CC`, which Potency is on record?
Answer: inactive

Question: For `CCCCCCCCCCCCCC[N+](C)(C)Cc1ccccc1`, which Potency is on record?
Answer: inactive

Question: For `CCOC(=O)Cn1cccc1-c1nc(-c2ccc(OC)cc2)c(-c2ccc(OC)cc2)s1`, which Potency is on record?
Answer: inactive

Question: With `Cc1c(C)c2c(c(C)c1O)CC[C@@](C)(CCC[C@H](C)CCC[C@H](C)CCCC(C)C)O2` as the compound, how does the Potency read?
Answer: inactive

Question: Which Potency does the source give for `CCN(CC)c1ccc2c(-c3ccc(S(=O)(=O)O)cc3S(=O)(=O)[O-])c3ccc(=[N+](CC)CC)cc-3oc2c1` here?
Answer: 12.6 µM (active)

Question: With `O[C@@H]([C@H](O)[C@H](O)CBr)[C@H](O)CBr` as the compound, how does the Potency read?
Answer: inactive
